This is a sample that favours compounds with a hit; in the whole collection about 7.3% have one here.
HEK293 tox – Cytotoxic Profiling in HEK 293 Cell Line of Diverse Libraries Using Quantitative High-Throughput Screening. HEK 293 viability, ATP luminescence (CellTiter-Glo), 48-72 h. Potency, µM (series often up to 115 µM), usual class: inhibitors. 94,000 compounds, 6.6% hits; further: nearly all actives have a fitted effect of over 60% in size
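Cells seeded first (HEK 293, 250 cells/well), then compound added by pintool. Incubation ran 48 or 72 hr at 37 degree Celsius. CellTiter-Glo was added and luminescence imaged after 10 min at room temperature.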
SNCA expr inh – Primary qHTS assay for inhibitors of alpha-synuclein gene (SNCA) expression; HEK-293 SNCA-luciferase knock-in, luminescence, 24 h; Potency, µM (titrated, usually from 57.2 µM), most hits filed as inhibitors; 140,000 compounds, 0.17% hits; further: nearly all actives have a fitted effect of over 45% in size
SNCA viab count – GF-AFC viability counterscreen for inhibitors of alpha-synuclein gene (SNCA) expression | HEK-293-SNCA-luc viability, GF-AFC fluorescence, 24 h | Potency, µM (series often up to 57.1 µM), usual class: cytotoxic | 150,000 compounds, 0.12% hits | AID 1671193, 2021; further: nearly all actives have a fitted effect of over 30% in size
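Cytotoxicity counterscreen: after 24 h compound treatment of genome-edited SNCA-luciferase HEK-293 cells, live-cell protease substrate GF-AFC read by fluorescence after 30 min; activity scaled between DMSO (0%) and medium-only (-100%), curves Hill-fitted.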
3T3 cytotox – Cytotoxic Profiling in NIH 3T3 Cell Line of Diverse Libraries Using Quantitative High-Throughput Screening | Potency, µM (highest dose often 96.7 µM), actives largely listed as inhibitors | NIH 3T3 viability, CellTiter-Glo ATP luminescence, 48-72 h | 94,000 compounds, 4.3% hits; further: nearly all actives have a fitted effect of over 55% in size
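Cells were seeded at 400 per well, treated with pin-transferred compound, and kept 48 or 72 hr at 37 °C before CellTiter-Glo addition and luminescence imaging of cellular ATP.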
IP6K1 inh – Primary qHTS assay for small molecule inhibitors of Inositol hexaphosphate kinase 1 (IP6K1); AID 1645851, 2021; IP6K1 kinase, ADP-Glo luminescence, 2 h; hits give low values; Inositol hexakisphosphate kinase 1 (Homo sapiens), Q92551; 140,000 compounds, 0.81% hits; activity change, % (series mostly up to about 58 µM); in the data active means activity change below about -25%
Target sequence (Q92551 whole entry, looked up): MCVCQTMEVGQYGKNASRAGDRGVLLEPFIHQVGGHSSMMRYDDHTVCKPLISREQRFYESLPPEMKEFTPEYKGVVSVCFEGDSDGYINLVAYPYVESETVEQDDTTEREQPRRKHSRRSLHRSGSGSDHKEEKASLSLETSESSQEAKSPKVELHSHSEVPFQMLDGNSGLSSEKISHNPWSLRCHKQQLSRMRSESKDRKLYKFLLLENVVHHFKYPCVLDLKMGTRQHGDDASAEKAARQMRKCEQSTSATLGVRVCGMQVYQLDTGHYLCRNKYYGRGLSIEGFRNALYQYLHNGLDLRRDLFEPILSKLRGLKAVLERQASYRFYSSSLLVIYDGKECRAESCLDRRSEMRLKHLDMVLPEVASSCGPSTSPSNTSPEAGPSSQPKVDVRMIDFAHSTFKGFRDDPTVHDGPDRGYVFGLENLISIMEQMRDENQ
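ADP-Glo luminescence measures ADP made by human IP6K1 during a 2 h RT reaction with ATP/IP6 (mix at 1.3 mM/130 uM); top library doses 57.5 and 19.1 uM final.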
Luciferase inh – Firefly luciferase inhibition profiling of diverse chemical library using quantitative high-throughput screening; Luciferin 4-monooxygenase (Photinus pyralis), P08659; purified P. pyralis luciferase, luminescence, biochemical; Potency, µM (highest dose often 115 µM), actives largely listed as inhibitors; 76,000 compounds, 2.5% hits; AID 1347043, 2019; further: nearly all actives have a fitted effect of over 65% in size
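Inhibitors were tested against purified firefly luciferase in a biochemical, low-substrate format (both substrates at 10uM) and luminescence measured with a CCD imager.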
Large screens that a line does not name were inactive; ! = a repeat was not active. Unless noted, the call rests on the fitted dose curve; in most records, active means well fitted curve in the direction sought with a large enough effect; inconclusive means small, poorly fitted or top-dose-only effect, or another doubt; inactive means no such curve, though single readings can be large; an effect the other way counts as inactive or inconclusive.

CCn1ncc(N2CCCC(CC(=O)Nc3ccccc3OC)C2)cc1=O (centres undefined)	3T3 cytotox inconclusive
Cc1nc(-c2ccc(OC3CCN(C(=O)c4nn(C)c5ccccc45)C3)cc2)no1 (centres undefined)	HEK293 tox 45µM, 3T3 cytotox inconclusive
c1nc2nc(Nc3ccc(N4CCOCC4)cc3)nc(NC3CCCCC3)c2[nH]1	SNCA expr inh inconclusive, SNCA viab count inconclusive, IP6K1 inh -41 (no result: HEK293 tox, 3T3 cytotox, Luciferase inh)
COc1cccc(Nc2ccc3c(n2)C(C)(C(=O)NCc2cccs2)CN(C)C3)c1 (centres undefined)	HEK293 tox inconclusive, 3T3 cytotox inconclusive
O=C(NCCCc1ccccc1)c1cc(-c2cccs2)c2cccn2n1	HEK293 tox inconclusive, 3T3 cytotox inconclusive (no result: Luciferase inh)
CCN(CC)Cc1ccc2c(c1)CN(C(=O)Nc1ccc(OC)cc1)CCO2	none (no result: Luciferase inh)
COCCN1Cc2[nH]nc(-c3ccc(OC)c(F)c3)c2CC1=O	3T3 cytotox 79µM
CN(Cc1cccc(C(F)(F)F)c1)C(=O)c1ccccc1Cl	HEK293 tox 56µM, SNCA expr inh inconclusive, 3T3 cytotox 89µM
COC1CN(c2cccc(F)c2)C12CCN(C(=O)CC(C)C)CC2 (centres undefined)	HEK293 tox inconclusive
COc1ccc2[nH]c(C[C@@H]3C[C@@H](C(C)C)[C@H](CNC4CCN(C(C)=O)CC4)C=C3C)nc2n1	HEK293 tox inconclusive, 3T3 cytotox inconclusive
COc1ccc(NC(=O)N2CCCC(Cn3cnc4cccnc43)C2)c(OC)c1 (centres undefined)	none
O=[S+]([O-])(c1cccs1)N1CCC2(CC(c3cccc(C(F)(F)F)c3)=NO2)C1 (centres undefined)	HEK293 tox inconclusive, 3T3 cytotox inconclusive (no result: Luciferase inh)
O=C(NC1CCCN(c2cc(-c3ccccc3)[nH]n2)C1)c1ccccc1Cl (centres undefined)	HEK293 tox inconclusive, 3T3 cytotox inconclusive, Luciferase inh inconclusive
Cc1nn(-c2ccccc2)c2c1C(C(C)C)N(C1CCCN(C(=O)Cc3ccc(F)cc3)C1)C2=O (centres undefined)	HEK293 tox 25µM, 3T3 cytotox inconclusive (no result: SNCA expr inh, SNCA viab count, Luciferase inh)
COc1ccc(Nc2ccnc(N3CCCC(C(=O)NC4CC4)C3)n2)cc1 (centres undefined)	HEK293 tox inconclusive, 3T3 cytotox inconclusive (no result: Luciferase inh)
COc1cccc(N2C(=O)NC(=NC3CCCCC3)C23CCCN(CCC(C)C)C3)c1 (centres undefined)	HEK293 tox 40µM, 3T3 cytotox inconclusive (no result: Luciferase inh)
CC1CCCC(C)N1C(=O)c1ccc2nc(-c3cccnc3)oc2c1 (centres undefined)	none (no result: Luciferase inh)
O=C(c1ccccc1)N1CCC2(C1)C(=O)N(CCc1ccccc1)c1ccccc12 (centres undefined)	HEK293 tox 35µM!, SNCA expr inh inconclusive, 3T3 cytotox inconclusive
Cn1cnc(S(=O)(=O)N2CCCC(Cc3noc(-c4ccccc4)n3)C2)c1 (centres undefined)	HEK293 tox inconclusive, 3T3 cytotox inconclusive, Luciferase inh 35µM
O=C(N1CCC(Cc2noc(-c3ccc(F)cc3)n2)C1)C1(c2ccccc2)CC1 (centres undefined)	HEK293 tox 40µM, 3T3 cytotox inconclusive (no result: Luciferase inh)
COc1ccc(CNC(=O)c2cc(-c3cccc(C(F)(F)F)c3)c3nncn3n2)cc1	HEK293 tox inconclusive (no result: Luciferase inh)
COc1ccc(CC(=O)NC2CCN(c3ccc4nnc(C)n4n3)C2)cc1 (centres undefined)	none (no result: SNCA expr inh, SNCA viab count, Luciferase inh)
Cn1ncc2c(C(=O)NCCc3ccccn3)cc(-c3ccc(F)cc3)nc21	HEK293 tox inconclusive, 3T3 cytotox inconclusive (no result: SNCA expr inh, SNCA viab count, Luciferase inh)
Cn1nccc1C(=O)NCC1Cn2cccc2CN1Cc1ccccc1 (centres undefined)	HEK293 tox 79µM, 3T3 cytotox inconclusive
Cc1noc2c(-c3cccnc3NCc3cccnc3)cc(-c3ccccc3)nc12	HEK293 tox inconclusive, 3T3 cytotox inconclusive
Cc1[nH]cnc1C(=O)N1CCOc2c(O)cc(-c3csc4ccccc34)cc2C1	HEK293 tox 45µM, 3T3 cytotox 79µM
CCn1ccnc1CN(C)Cc1cn(Cc2ccccc2)nc1-c1cc2ccccc2o1	HEK293 tox 45µM, SNCA viab count inconclusive, 3T3 cytotox 40µM
Cn1ncc2c(C(=O)Nc3cccc(F)c3)cc(-c3ccc(C(F)(F)F)cc3)nc21	none (no result: SNCA expr inh, SNCA viab count, Luciferase inh)
O=C(NCc1ccc(F)cc1)c1cc(-c2ccc[nH]2)n[nH]1	none
O=C1c2cnc(-c3ccc(Oc4ccccc4)cc3)nc2OCCN1CC1CC1	HEK293 tox inconclusive, SNCA expr inh inconclusive, SNCA viab count inconclusive, 3T3 cytotox 28µM, Luciferase inh inconclusive
Cc1nc2cnccn2c1C(=O)NCC1CC1	none (no result: SNCA expr inh, SNCA viab count, Luciferase inh)
CN(CCn1ccnc1)c1ccc(-c2nc(-c3cccc(Cl)c3)no2)cn1	HEK293 tox 35µM, 3T3 cytotox inconclusive, Luciferase inh 3.2µM
O=C(C1CC1)N1CCCC(Cc2noc(-c3ccccc3)n2)C1 (centres undefined)	HEK293 tox inconclusive, 3T3 cytotox inconclusive, Luciferase inh inconclusive
O=C(c1cc2cn(C3CC3)cc2s1)N1CCc2ccccc2C1	HEK293 tox 89.1µM, 3T3 cytotox inconclusive
CC(=O)Nc1ccc(S(=O)(=O)N[C@H]2C[C@@H](c3nc(C)no3)N(C)C2)cc1	none
COc1ccccc1-c1ccc(C(=O)N2CCC(NC(=O)Cc3ccc(F)cc3)CC2)cc1	HEK293 tox inconclusive, 3T3 cytotox 45µM! (no result: Luciferase inh)
O=C(NC[C@H]1OC[C@@H](N(Cc2ncc[nH]2)Cc2ncc[nH]2)[C@@H]1O)c1ccccc1	Luciferase inh inconclusive
O=C1CCN(CC(O)Cc2ccccc2)c2ccccc2CCN1C/C=C/c1ccccc1 (centres undefined)	HEK293 tox 22µM, 3T3 cytotox inconclusive (no result: Luciferase inh)
O=C(NCc1ccccc1)C1CCCN1C(=O)c1cccc(-c2ccccn2)c1 (centres undefined)	none (no result: Luciferase inh)
CCc1noc(-c2cccn3c(CNC(=O)c4ccccc4)nnc23)n1	none
COc1cccc(C(O)c2nc(C(=O)Nc3ccc4c(c3)NC(=O)CO4)c(C)o2)c1 (centres undefined)	HEK293 tox 89µM, 3T3 cytotox inconclusive, Luciferase inh 63µM
O=C1Cc2c(-c3ccccc3Cl)n[nH]c2CN1CC1CCOCC1	3T3 cytotox 89µM
O=C(NCC1CC1)c1ccc2nc(-c3ccccn3)oc2c1	HEK293 tox 112µM, 3T3 cytotox inconclusive (no result: Luciferase inh)

Compound activity from PubChem BioAssay.
